According to PubChem BioAssay (NCATS):
Values joined by “and” are separate entries in the source; they are usually repeats but may differ in a detail not shown here. Equal entries are not always repeated. Inconclusive results are not listed. Active and inactive are the calls of the source. Unless noted, the call rests on the fitted dose curve; in most records, active means well fitted curve in either direction with a large enough effect (not every such curve was filed as active); inconclusive means small, poorly fitted or top-dose-only effect, or another doubt; inactive means flat fitted curve, though single readings scatter.

Legend:
[1] = AP1 Signaling Pathway (AID 357); details: ME-180 AP-1-bla reporter, EGF-induced, beta-lactamase ratio, 5 h;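 further: ME-180 reporter cells stimulated with EGF at its EC50 level; on the % scale 0 is the no-effect control and ±100 the full control effect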
Procedure, shortened: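 In this screen, ME-180 cells in Opti-MEM with 0.5% dialyzed FBS received EC50 EGF and compound titrations for 5 h. AP-1 reporter beta-lactamase was detected via CCF4 ratio, giving AC50 for positive and negative modulators.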

[2] = biological target: Cytochrome P450 1A2 (Homo sapiens) (UniProt P05177); assay: p450-cyp1a2 (AID 410; calls by dose curve;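 further: -100% = full effect of reference inhibitor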)
Sequence of Cytochrome P450 1A2 (Homo sapiens) (P05177 whole entry, looked up): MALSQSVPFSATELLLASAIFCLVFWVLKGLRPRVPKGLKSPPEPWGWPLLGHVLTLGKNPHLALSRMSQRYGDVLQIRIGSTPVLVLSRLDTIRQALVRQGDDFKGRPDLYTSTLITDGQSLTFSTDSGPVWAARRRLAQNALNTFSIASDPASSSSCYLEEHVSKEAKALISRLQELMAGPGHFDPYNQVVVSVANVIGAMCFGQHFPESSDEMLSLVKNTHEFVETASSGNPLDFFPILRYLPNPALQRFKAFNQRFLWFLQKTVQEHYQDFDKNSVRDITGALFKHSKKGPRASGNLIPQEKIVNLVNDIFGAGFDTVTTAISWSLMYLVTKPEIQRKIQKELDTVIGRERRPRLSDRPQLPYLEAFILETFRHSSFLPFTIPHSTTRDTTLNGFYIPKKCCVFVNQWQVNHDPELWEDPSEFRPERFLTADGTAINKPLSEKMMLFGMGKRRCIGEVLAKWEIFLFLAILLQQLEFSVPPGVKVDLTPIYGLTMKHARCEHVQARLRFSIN
Procedure, shortened: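 20nM CYP1A2, 100uM Luciferin-ME (=Km), 100mM KPO4; cpd 10 min RT; +NADPH regen, 60 min RT; stop/detect 20 min; luminescence. Normalized to furafylline 57 uM = full inhibition.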

[3] = NFAT Signaling Pathway (AID 444); details: Jurkat NFAT-bla M1, carbachol, beta-lactamase ratio, 5 h;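 further: carbachol stimulus at about its EC50 of 1 µM final; on the % scale 0 is the no-effect control and ±100 the full control effect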
Procedure, shortened: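 Jurkat cells carrying an NFAT-driven β-lactamase reporter and co-transfected muscarinic M1 receptor were treated with compound plus carbachol (1 uM final, an EC50 level) for 5 h at 37 °C. CCF4 loading followed for 1 h at RT; 460/530 nm ratio gave %activity.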

[4] = Stat Signaling Pathway (AID 446); details: ME-180 (cervical carcinoma) SIE beta-lactamase reporter, IL-6 stimulated, 5 h;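 further: ME-180 cervical cancer cells given 40 pM IL-6 alongside compound; SIE-controlled beta-lactamase reporter measured as 460/530 nm FRET emission ratio; on the % scale 0 is the no-effect control and ±100 the full control effect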
Procedure, shortened: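 Overnight-plated ME-180 cells bearing a STAT Inducible Element beta-lactamase reporter; 5 h co-exposure to compound and 40 pM IL-6; values normalized to 300 pM IL-6 and 125 nM JAK inhibitor controls.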

[5] = biological target: Glucocorticoid receptor (Homo sapiens) (UniProt P04150); assay: GR-GFP Redistribution (AID 450;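 active means compounds whose dose series gives a full or clear partial fitted curve of increased nuclear translocation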; further: potency means the concentration at half of the fitted maximal effect); details: U2OS GR-GFP nuclear translocation, laser cytometry, 2 h
Sequence of Glucocorticoid receptor (Homo sapiens) (P04150 whole entry, looked up, the tested form may be a part): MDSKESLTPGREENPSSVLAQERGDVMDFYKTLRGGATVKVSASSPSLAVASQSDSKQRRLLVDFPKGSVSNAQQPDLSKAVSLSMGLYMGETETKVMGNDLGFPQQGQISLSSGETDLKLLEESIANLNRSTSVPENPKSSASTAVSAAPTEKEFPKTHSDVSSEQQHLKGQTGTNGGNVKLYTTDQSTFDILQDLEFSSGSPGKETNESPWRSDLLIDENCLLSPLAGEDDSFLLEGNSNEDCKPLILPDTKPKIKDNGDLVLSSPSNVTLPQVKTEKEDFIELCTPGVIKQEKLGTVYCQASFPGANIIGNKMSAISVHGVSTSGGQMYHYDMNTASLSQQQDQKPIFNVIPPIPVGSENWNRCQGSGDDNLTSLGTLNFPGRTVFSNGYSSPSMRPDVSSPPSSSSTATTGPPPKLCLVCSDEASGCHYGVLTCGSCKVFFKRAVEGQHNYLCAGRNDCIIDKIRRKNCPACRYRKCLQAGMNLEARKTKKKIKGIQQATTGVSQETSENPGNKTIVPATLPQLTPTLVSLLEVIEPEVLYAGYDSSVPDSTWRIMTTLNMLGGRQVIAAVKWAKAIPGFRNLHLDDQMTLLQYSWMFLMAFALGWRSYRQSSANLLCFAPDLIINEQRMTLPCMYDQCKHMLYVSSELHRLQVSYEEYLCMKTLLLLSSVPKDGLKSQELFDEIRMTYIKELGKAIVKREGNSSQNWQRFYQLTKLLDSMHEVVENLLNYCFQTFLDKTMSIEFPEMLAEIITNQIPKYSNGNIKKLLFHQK

[6] = biological target: Glucocorticoid receptor (Homo sapiens) (UniProt P04150); assay: GR-EFC Redistribution (AID 451; calls by dose curve; further: potency means the concentration at half of the fitted maximal effect); details: CHO-K1 GR-EFC translocation, beta-gal luminescence, 2 h
Procedure, shortened: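 CHO-K1 cells stably expressing nuclear-localized β-gal enzyme acceptor and GR fused C-terminally to the enzyme donor fragment; ligand-driven nuclear translocation restores β-gal by complementation. Compounds titrated up to 46 uM final, 2 h at 37 °C; luminescence read.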

[7] = biological target: Mitogen-activated protein kinase 10 (Mus musculus) (UniProt Q61831); assay: JNK3 AlphaScreen Assay (AID 530);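 further: kinase came from lysate of stimulated human HepG2 cells; signal reports phosphorylation of biotinylated GST-cJun 1-79 at Ser73 with 10 µM ATP; on the % scale 0 is the no-effect control and ±100 the full control effect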
Procedure, shortened: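 Biotinylated GST-cJun(1-79) served as substrate for JNK3 in HepG2 lysates stimulated with IL-1beta and TNF-alpha. ATP was 10 uM final, pH 7.6. Ser73 phosphorylation was quantified by AlphaScreen (680 nm excitation).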

[8] = biological target: 3',5'-cyclic-AMP phosphodiesterase 4B (Homo sapiens) (UniProt Q07343); assay: qHTS Assay for Inhibitors of PDE-IV (AID 607; active means well fitted activation curve with a large enough effect in the main read-out, with a control signal flat, not every such curve was filed as active; further: % of control where 0% means no effect)
Sequence of 3',5'-cyclic-AMP phosphodiesterase 4B (Homo sapiens) (Q07343 whole entry, looked up): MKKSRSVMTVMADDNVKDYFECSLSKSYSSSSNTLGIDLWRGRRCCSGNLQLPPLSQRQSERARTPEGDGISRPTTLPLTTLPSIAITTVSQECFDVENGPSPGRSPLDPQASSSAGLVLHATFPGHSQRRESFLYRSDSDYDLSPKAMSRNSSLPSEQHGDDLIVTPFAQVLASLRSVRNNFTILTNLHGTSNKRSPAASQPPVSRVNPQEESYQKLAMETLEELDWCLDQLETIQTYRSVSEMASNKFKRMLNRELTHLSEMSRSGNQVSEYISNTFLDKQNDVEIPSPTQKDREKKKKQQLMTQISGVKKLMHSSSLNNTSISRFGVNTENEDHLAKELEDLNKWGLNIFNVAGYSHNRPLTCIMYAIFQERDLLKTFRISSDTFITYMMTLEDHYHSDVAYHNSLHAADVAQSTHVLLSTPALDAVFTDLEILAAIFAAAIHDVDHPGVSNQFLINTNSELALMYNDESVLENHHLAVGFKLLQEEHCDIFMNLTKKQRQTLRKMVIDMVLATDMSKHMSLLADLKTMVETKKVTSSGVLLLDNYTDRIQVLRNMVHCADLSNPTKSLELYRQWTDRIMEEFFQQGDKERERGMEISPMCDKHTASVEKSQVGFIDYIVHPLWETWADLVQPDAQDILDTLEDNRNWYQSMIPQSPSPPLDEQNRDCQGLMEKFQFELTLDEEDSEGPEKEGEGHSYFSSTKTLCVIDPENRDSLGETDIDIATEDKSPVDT
Procedure, shortened: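 Live HEK293 cells with a modified cyclic nucleotide-gated (CNG) channel report intracellular cAMP via membrane-potential dye fluorescence (ex 535/em 590 nm). Endogenous PDE-IV was targeted. Compounds were tested at up to 22.9 uM final; RO 20-1724 100 uM served as control.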

[9] = qHTS Assay for Lipid Storage Modulators (AID 1519; calls by dose curve); details: Drosophila S3 cells, BODIPY lipid droplet/cell ratio, laser cytometry, cells loaded with oleic acid; for activity change, negative = inhibition: at 25.7 µM (top of the series)
Procedure, shortened: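 Cells seeded at 5,000 per well were treated with compounds over a concentration series and loaded with oleic acid (400 uM, as added). Lipid droplet fluorescence (488 nm excitation, 500-530 nm channel) was read by laser-scanning cytometry and normalized to 20 uM Triacsin C.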

[10] = qHTS profiling for inhibitors of Plasmodium falciparum proliferation (AID 504749; active means well fitted curve in the direction sought with a large enough effect; an effect the other way counts as inactive or inconclusive;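 further: 0% = DMSO vehicle and full inhibition = artemisinin control; nearly all actives have a fitted effect of over 60% in size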); details: P. falciparum in erythrocytes, SYBR Green DNA, 72 h
Procedure, shortened: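 Fluorescence of SYBR Green-bound parasite DNA, read at 485/535 nm, served as the growth measure. Infected erythrocytes were cultured with compound 72 h; artemisinin (0.29 uM) and DMSO wells defined the normalization range.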

[11] = biological target: Ubiquitin carboxyl-terminal hydrolase 1 (Homo sapiens) (UniProt O94782); assay: Inhibitors of USP1/UAF1: Pilot qHTS (AID 504865; active means well fitted curve in the direction sought with a large enough effect; an effect the other way counts as inactive or inconclusive;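 further: rhodamine fluorescence freed from ubiquitin-rhodamine substrate followed over time; top concentration of the series differs between compounds; on the % scale 0 is the no-effect control and ±100 the full control effect; nearly all actives have a fitted effect of over 35% in size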)
Sequence of Ubiquitin carboxyl-terminal hydrolase 1 (Homo sapiens) (O94782 whole entry, looked up): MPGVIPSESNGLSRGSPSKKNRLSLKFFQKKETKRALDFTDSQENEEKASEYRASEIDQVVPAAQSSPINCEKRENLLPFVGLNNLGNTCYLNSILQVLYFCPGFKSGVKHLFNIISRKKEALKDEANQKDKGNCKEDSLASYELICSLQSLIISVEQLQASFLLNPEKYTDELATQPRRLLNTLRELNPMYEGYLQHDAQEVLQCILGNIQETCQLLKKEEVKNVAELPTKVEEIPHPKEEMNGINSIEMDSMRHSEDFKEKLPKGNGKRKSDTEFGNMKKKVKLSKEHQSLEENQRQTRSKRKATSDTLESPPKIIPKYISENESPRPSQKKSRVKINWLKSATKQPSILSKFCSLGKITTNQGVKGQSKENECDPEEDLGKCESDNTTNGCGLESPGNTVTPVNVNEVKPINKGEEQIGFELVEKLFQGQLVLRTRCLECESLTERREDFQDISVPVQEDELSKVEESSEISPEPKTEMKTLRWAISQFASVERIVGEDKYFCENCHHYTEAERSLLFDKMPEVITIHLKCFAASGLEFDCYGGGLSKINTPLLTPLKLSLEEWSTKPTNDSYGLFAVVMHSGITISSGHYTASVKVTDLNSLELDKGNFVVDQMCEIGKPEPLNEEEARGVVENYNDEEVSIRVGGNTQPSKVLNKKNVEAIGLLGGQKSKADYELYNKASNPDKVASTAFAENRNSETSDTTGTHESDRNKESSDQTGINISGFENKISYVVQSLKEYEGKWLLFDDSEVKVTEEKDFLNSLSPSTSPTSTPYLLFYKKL
Procedure, shortened: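 Enzyme-free wells gave the negative control, while test wells held 1nM USP1/UAF1 preincubated with compound for 15 min at room temperature. Ub-Rho at 150nM final started the reaction, and fluorescence at 480/540 nm was recorded kinetically.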

[12] = biological target: Guanine nucleotide-binding protein G(i) subunit alpha-1 (Homo sapiens) (UniProt P63096); assay: qHTS Assay for Inhibitors of RGS12 GoLoco Motif Activity (Green Fluorophore) (AID 879; active means well fitted curve in the direction sought with a large enough effect; an effect the other way counts as inactive or inconclusive;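 further: 0% = labeled peptide with Gαi1 and full inhibition = labeled peptide alone without protein; negative values mean loss of peptide binding seen as reduced polarization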)
Sequence of Guanine nucleotide-binding protein G(i) subunit alpha-1 (Homo sapiens) (P63096 whole entry, looked up): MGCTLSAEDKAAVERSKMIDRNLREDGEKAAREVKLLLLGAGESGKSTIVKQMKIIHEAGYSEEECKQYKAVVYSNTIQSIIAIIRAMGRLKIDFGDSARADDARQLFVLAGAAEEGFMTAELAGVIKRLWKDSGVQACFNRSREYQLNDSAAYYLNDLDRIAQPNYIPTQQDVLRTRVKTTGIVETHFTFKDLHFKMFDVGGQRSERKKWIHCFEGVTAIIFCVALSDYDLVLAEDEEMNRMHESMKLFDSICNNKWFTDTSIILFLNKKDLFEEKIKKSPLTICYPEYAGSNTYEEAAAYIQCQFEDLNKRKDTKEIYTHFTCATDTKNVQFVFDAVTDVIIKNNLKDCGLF
Procedure, shortened: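 A drop in FITC polarization marked displacement of the FITC-tagged RGS12 GoLoco peptide (10 nM) from Gαi1 (50 nM). Compounds were incubated 10 min at room temperature in Tris pH 7.5 buffer containing 150 mM NaCl, 0.1 mM GDP and 0.05% NP40; unlabeled peptide titration served as control.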

[13] = biological target: Cytochrome P450 3A4 (Homo sapiens) (UniProt P08684); assay: qHTS Assay for Activators of Cytochrome P450 3A4 (AID 885; active means well fitted curve in the direction sought with a large enough effect; an effect the other way counts as inactive or inconclusive; further: nearly all actives have a fitted effect of over 65% in size)
Sequence of Cytochrome P450 3A4 (Homo sapiens) (P08684 whole entry, looked up): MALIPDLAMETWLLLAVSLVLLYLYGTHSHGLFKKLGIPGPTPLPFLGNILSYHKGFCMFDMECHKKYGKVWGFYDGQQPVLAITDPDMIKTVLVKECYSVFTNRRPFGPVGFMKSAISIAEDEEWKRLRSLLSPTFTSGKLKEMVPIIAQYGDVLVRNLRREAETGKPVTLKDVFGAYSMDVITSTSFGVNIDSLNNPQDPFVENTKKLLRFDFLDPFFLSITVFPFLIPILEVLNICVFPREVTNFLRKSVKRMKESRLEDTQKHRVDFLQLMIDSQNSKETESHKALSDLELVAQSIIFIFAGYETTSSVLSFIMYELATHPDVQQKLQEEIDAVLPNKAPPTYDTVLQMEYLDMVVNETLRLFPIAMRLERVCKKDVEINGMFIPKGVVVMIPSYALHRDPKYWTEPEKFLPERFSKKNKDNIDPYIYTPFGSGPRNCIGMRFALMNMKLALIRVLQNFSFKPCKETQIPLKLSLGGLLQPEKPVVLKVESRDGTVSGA
Procedure, shortened: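 Using 20nM recombinant human CYP3A4 in potassium phosphate (200mM), substrate Luciferin-PPXE at 25uM, luminescent luciferin detection followed a 60-min RT NADPH reaction; data scaled to 57 uM ketoconazole.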

[14] = qHTS Assay for Identification of Small Molecule Agonists for Thrombopoietin (TPO) Signaling Pathway (AID 917; active means well fitted curve in the direction sought with a large enough effect; an effect the other way counts as inactive or inconclusive; further: on the % scale 0 is the no-effect control and ±100 the full control effect)
Procedure, shortened: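 Human TPO receptor–transfected Ba/F3 cells (murine, IL-3-dependent) in IL-3-deficient medium; compounds plus TPO at EC50, 26 pM final; 24 hrs, 37 C; GpIIb-luciferase luminescence after 10 min RT detection.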

[15] = biological target: Pyruvate kinase (Leishmania mexicana) (UniProt Q27686); assay: qHTS Validation Assay for Inhibitors of Leishmania Mexicana Pyruvate Kinase (AID 945; active means well fitted curve in the direction sought with a large enough effect; an effect the other way counts as inactive or inconclusive;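 further: 0% = DMSO only neutral control wells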)
Sequence of Pyruvate kinase (Leishmania mexicana) (Q27686 2-499 E452W): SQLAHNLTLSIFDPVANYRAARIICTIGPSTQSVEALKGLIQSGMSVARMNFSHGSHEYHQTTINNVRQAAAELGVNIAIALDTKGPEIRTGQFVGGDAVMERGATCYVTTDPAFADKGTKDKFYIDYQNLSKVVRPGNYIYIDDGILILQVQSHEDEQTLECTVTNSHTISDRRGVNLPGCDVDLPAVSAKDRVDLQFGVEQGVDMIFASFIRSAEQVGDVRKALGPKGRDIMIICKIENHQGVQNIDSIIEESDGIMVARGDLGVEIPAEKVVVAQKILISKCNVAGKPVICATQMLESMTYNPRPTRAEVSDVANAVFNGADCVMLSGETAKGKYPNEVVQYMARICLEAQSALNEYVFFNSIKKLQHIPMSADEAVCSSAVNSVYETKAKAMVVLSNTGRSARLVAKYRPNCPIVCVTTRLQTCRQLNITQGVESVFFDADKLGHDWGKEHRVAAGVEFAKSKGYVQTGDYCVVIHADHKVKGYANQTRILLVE
Procedure, shortened: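 Compounds are tested as eight-point concentration series. Reactions contain 0.2 nM LmPYK E451W, 0.5 mM PEP, 0.1 mM ADP, 7 mM MgCl2 and 50 mM KCl at pH 7.2, run 1 h at room temperature, then read by PKLight luminescence.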

[16] = biological target: Pyruvate kinase PKM (Homo sapiens) (UniProt P14618); assay: qHTS Assay for Activators of Human Muscle Pyruvate Kinase (AID 954; active means well fitted curve in the direction sought with a large enough effect, not every such curve was filed as active;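 further: 0% = uninhibited enzyme and -100% = no enzyme or full thiadiazolimine inhibition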)
Sequence of Pyruvate kinase PKM (Homo sapiens) (P14618 whole entry, looked up): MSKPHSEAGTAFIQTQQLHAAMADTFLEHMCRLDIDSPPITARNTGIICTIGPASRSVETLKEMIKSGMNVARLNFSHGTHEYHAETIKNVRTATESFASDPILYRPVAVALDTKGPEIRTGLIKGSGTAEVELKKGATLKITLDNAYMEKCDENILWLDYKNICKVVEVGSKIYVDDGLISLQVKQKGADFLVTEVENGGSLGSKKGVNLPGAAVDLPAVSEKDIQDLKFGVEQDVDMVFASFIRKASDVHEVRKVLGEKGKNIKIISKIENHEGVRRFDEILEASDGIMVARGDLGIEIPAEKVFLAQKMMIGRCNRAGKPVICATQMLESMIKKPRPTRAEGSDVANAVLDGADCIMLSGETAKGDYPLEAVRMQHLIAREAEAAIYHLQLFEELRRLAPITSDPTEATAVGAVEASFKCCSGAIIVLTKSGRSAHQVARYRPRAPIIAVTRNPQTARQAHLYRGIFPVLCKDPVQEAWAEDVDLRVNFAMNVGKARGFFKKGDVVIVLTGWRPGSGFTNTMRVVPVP
Procedure, shortened: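 Screening used highly purified human pyruvate kinase M2 under submaximal activity, with PEP at its Km and ADP below Km. After an hour at room temperature, ATP was read by luciferase luminescence.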

[17] = biological target: Alpha-galactosidase A (Homo sapiens) (UniProt P06280); assay: Counterscreen for Glucocerebrosidase Inhibitors: qHTS Assay for Human alpha-Galactosidase at pH 4.5 (AID 992; active means well fitted curve in the direction sought with a large enough effect; an effect the other way counts as inactive or inconclusive; further: 0% is about no effect)
Procedure, shortened: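 Each compound is preincubated briefly with 2 nM enzyme before substrate addition (80 uM); plates then sit 20 min at ambient temperature, are quenched with 1M NaOH/1M glycine, and read fluorometrically.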

[18] = biological target: alpha-glucosidase (Oryza sativa, rice) (UniProt Q653V4); assay: Counterscreen for Glucocerebrosidase Inhibitors: qHTS Assay for Rice alpha-Glucosidase at pH 5.0 (AID 997; active means well fitted curve in the direction sought with a large enough effect; an effect the other way counts as inactive or inconclusive;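 further: 0% = full activity with enzyme and -100% = basal without enzyme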)
Procedure, shortened: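 Endpoint fluorogenic assay at pH 5.0: compounds (0.7 nM to 77 uM) titrated against 4 nM rice enzyme and 400 uM 4-MU-alpha-glucoside for 20 min at room temperature; NaOH/glycine stop, read ex 365/em 440 nm, Hill-fitted AC50.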

[19] = at 7.69 µM (top of the series) unless noted
[20] = measured here: cell count channel max response
[21] = measured here: lipid channel max response
[22] = at 12.8 µM (top of the series), parasite line A
[23] = at 12.8 µM (top of the series), parasite line B

For `C[n+]1ccccc1/C=N\O`, the activity change, negative = inhibition [1, 19] was 1.66% [at 17.2 µM] (inactive), the Potency [2] was “inactive” and the activity change, negative = inhibition [3, 19] was 3.73% [at 17.2 µM] (inactive). The activity, negative = inhibition [4, 19] was 2.75% [at 17.2 µM] (inactive), the Potency [5] was > 20.6 µM (inactive) and the Potency [6] was > 20.6 µM (inactive). For the same molecule, the Potency [7] was “inactive”, the Potency [8] was “inactive” and the activity change, negative = inhibition [9] was -1.41% (inactive). For the same molecule, the max response [9, 20] was -5.77%, the max response [9, 21] was -7.21% and the activity, negative = inhibition [10, 22] was 14% (inactive). The activity, negative = inhibition [10, 23] was 8.58% (inactive).
With `CC(=O)Nc1c(I)c(C(=O)N[C@H]2[C@@H](O)[C@H](O)[C@H](CO)O[C@@H]2O)c(I)c(N(C)C(C)=O)c1I` the activity change, negative = inhibition [1, 19] was 9.89% [at 17.2 µM] (inactive), the Potency [2] was “inactive” and the activity change, negative = inhibition [3, 19] was -0.843% [at 17.2 µM] (inactive). For the same molecule, the activity, negative = inhibition [4, 19] was -3.76% [at 17.2 µM] (inactive), the Potency [5] was > 20.6 µM (inactive) and the Potency [6] was > 20.6 µM (inactive). The Potency [7] was “inactive”, the activity change, negative = inhibition [9] was -0.4% (inactive) and the max response [9, 20] was -8.07%. For the same molecule, the max response [9, 21] was -5.12%, the Potency [11] was “inactive” and the activity, negative = inhibition [10, 22] was 8.5% (inactive). For the same molecule, the activity, negative = inhibition [10, 23] was 4.91% (inactive).
In the case of `CCN[C@@H]1C[C@H](C)S(=O)(=O)c2sc(S(N)(=O)=O)cc21`, the activity change, negative = inhibition [1, 19] is reported as -11.2% [at 17.2 µM] (inactive), the Potency [2] is reported as “inactive” and the activity change, negative = inhibition [3, 19] is reported as -16.8% [at 17.2 µM] (inactive). The activity, negative = inhibition [4, 19] was -13.1% [at 17.2 µM] (inactive), the Potency [5] was > 20.6 µM (inactive) and the Potency [6] was > 20.6 µM (inactive). The Potency [7] was “inactive”, the Potency [8] was “inactive” and the activity change, negative = inhibition [9] was -5.41% (inactive). For the same molecule, the max response [9, 20] was -1.77%, the max response [9, 21] was -5.35% and the activity, negative = inhibition ([10]; at 28.7 µM (top of the series), parasite line A) was 7.35% (inactive). The activity, negative = inhibition ([10]; at 28.7 µM (top of the series), parasite line B) was 9.64% (inactive).
For `CC(=O)OCC1=C(C(=O)O)N2C(=O)[C@@H](NC(=O)Cc3cccs3)[C@@H]2SC1`, the activity change, negative = inhibition ([1]; at 17.2 µM (top of the series)) was 7.41% (inactive), the activity change, negative = inhibition ([1]; at 38 µM (top of the series)) was -2.48% (inactive) and the activity change, negative = inhibition ([3]; at 17.2 µM (top of the series)) was -11.2% (inactive). The activity change, negative = inhibition ([3]; at 38 µM (top of the series)) was 3.89% (inactive), the activity, negative = inhibition ([4]; at 17.2 µM (top of the series)) was -1.09% (inactive) and the activity, negative = inhibition ([4]; at 38 µM (top of the series)) was -3.08% (inactive). For the same molecule, the Potency [5] was > 46 µM (inactive) and > 20.6 µM (inactive), the Potency [6] was > 46 µM (inactive) and > 20.6 µM (inactive) and the Potency [7] was “inactive”. For the same molecule, the Potency [8] was “inactive”, the Potency [12] was “inactive” and the Potency [13] was “inactive”. For the same molecule, the outcome [14] was “inactive”, the outcome [15] was “inactive” and the outcome [16] was “inactive”. For the same molecule, the outcome [17] was “inactive”, the outcome [18] was “inactive” and the activity change, negative = inhibition [9] was -1.63% (inactive). It also gave a max response [9, 20] of -17.3% and a max response [9, 21] of -18.6%.
